Methyltransferases: Primary Screen for Target Class Profiling of Small Molecule Inhibitors of Methyltransferases; purified enzyme, MTase-Glo SAH luminescence; active compounds read low; calls only at 40 µM; 25,000 compounds, 3.9% hits; call rule not given here
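Each enzyme was assayed with SAM and its substrate. SAH formation detected by MTase-Glo luminescence; single-point 40 uM screen[…].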
Starred values were filed as active, the others as inactive; i = inactive; + = active, no number; ! = not confirmed by another sample. The sample as a whole holds a higher share of hits than the screen did. % is scaled to controls: 0 for no effect and ±100 for the full control effect.

SMILES | Methyltransferases
CC1CCCC(O)CCC/C=C/c2cc(O)cc(O)c2C(=O)O1 (stereo unspecified) | i
CCCCN1[C@@H]2CC[C@H]1CC(OC(c1ccc(F)cc1)c1ccc(F)cc1)C2 (stereo partly specified) | +
CCCN1CCc2cc(O)cc3c2[C@H]1Cc1ccc(O)c(O)c1-3 | +
CC1CCCC(O)CC(=O)Cc2cc(O)cc(O)c2C(=O)O1 (stereo unspecified) | i
CCCNC(=O)N1Cc2ccccc2-n2cccc2C1c1ccc(F)cc1 (stereo unspecified) | i
Cc1cccc(C2c3cccn3-c3ccccc3CN2C(=O)Nc2ccc(F)cc2)c1 (stereo unspecified) | i
COc1ccc2c(c[n+](C)c3c4cc5c(cc4ccc23)OCO5)c1OC | +
O=C(NCc1ccccc1)N1Cc2ccccc2-n2cccc2C1c1cccc(Cl)c1 (stereo unspecified) | i
CN(C)c1ccc(C2c3cccn3-c3ccccc3CN2C(=O)NCCc2ccccc2)cc1 (stereo unspecified) | i
COc1ccc(NC(=O)N2Cc3ccccc3-n3cccc3C2c2cccs2)cc1OC (stereo unspecified) | i
COc1ccc(C2c3cccn3-c3ccccc3CN2C(=O)Nc2cc(C)ccc2C)cc1 (stereo unspecified) | i
COc1ccc(C2c3cccn3-c3ccccc3CN2C(=O)Nc2ccc(OC)cc2OC)cc1 (stereo unspecified) | i
COCCCNC(=O)N1Cc2ccccc2-n2cccc2C1c1ccccc1 (stereo unspecified) | i
CCc1ccccc1NC(=O)N1Cc2ccccc2-n2cccc2C1C(C)C (stereo unspecified) | i
COC(=O)c1cccc(NC(=O)N2Cc3ccccc3-n3cccc3C2c2ccc(SC)cc2)c1 (stereo unspecified) | i
CCCN1CC[C@@H]2c3cc(O)ccc3CC[C@@H]21 | +
COc1cccc(CNC(=O)N2Cc3ccccc3-n3cccc3C2c2cccc(Cl)c2)c1 (stereo unspecified) | i
COc1ccc(C2c3cccn3-c3ccccc3CN2C(=O)NCc2ccc(C)cc2)cc1 (stereo unspecified) | i
Cc1c(Cl)cccc1NC(=O)N1Cc2ccccc2-n2cccc2C1c1ccc(N(C)C)cc1 (stereo unspecified) | i
CC(C)C1c2cccn2-c2ccccc2CN1C(=O)Nc1ccccc1 (stereo unspecified) | i
CCOc1ccc(NC(=O)N2Cc3ccccc3-n3cccc3C2c2ccc(OC)cc2)cc1 (stereo unspecified) | i
CCOc1ccc(C2c3cccn3-c3ccccc3CN2C(=O)NCc2ccc(C)cc2)cc1 (stereo unspecified) | i
CN1CC[C@@]2(C)c3cc(O)ccc3N(C)C12 (stereo partly specified) | +
CN1CCc2cc(O)cc3c2[C@H]1Cc1ccc(O)c(O)c1-3 | +
CCOc1ccc(C2c3cccn3-c3ccccc3CN2C(=O)Nc2ccc(C)cc2Cl)cc1 (stereo unspecified) | i
SMILES | Methyltransferases
O=C(NCc1ccccc1)N1Cc2ccccc2-n2cccc2C1c1ccccc1Cl (stereo unspecified) | i
COc1ccc(NC(=O)N2Cc3ccccc3-n3cccc3C2c2ccc(F)cc2)cc1 (stereo unspecified) | i
COc1ccccc1-c1cc([C@H]2CN3CC[C@H]2C[C@@H]3CNC(=O)N2CCOCC2)n(C)n1 | i
CCCN(CCC)[C@@H]1CCc2ccc3[nH]c(C#N)cc3c2C1 | +
Cc1cc(C)cc(NC(=O)N2Cc3ccccc3-n3cccc3C2C)c1 (stereo unspecified) | i
Cc1ccc(C2c3cccn3-c3ccccc3CN2C(=O)Nc2ccc(C)cc2C)cc1 (stereo unspecified) | i
COc1cccc(NC(=O)N2Cc3ccccc3-n3cccc3C2c2ccc(F)cc2)c1 (stereo unspecified) | i
CCc1ccc(C2c3cccn3-c3ccccc3CN2C(=O)Nc2ccccc2F)cc1 (stereo unspecified) | i
O=C1NC(=O)c2c1c1c3ccccc3[nH]c1c1[nH]c3ccccc3c21 | +
COC(=O)CCNC(=O)N1Cc2ccccc2-n2cccc2C1c1ccc(Cl)cc1 (stereo unspecified) | i
COCCCNC(=O)N1Cc2ccccc2-n2cccc2C1c1cccs1 (stereo unspecified) | i
CCOc1ccc(NC(=O)N2Cc3ccccc3-n3cccc3C2c2ccc(OC)c(OC)c2)cc1 (stereo unspecified) | i
CC(C)c1cccc(C(C)C)c1O | i
CCOc1ccc(NC(=O)N2Cc3ccccc3-n3cccc3C2c2cccc(Cl)c2)cc1 (stereo unspecified) | i
Cc1ccc(C2c3cccn3-c3ccccc3CN2C(=O)Nc2cccc(Cl)c2)cc1 (stereo unspecified) | i
CC(C)c1ccc(C2c3cccn3-c3ccccc3CN2C(=O)NCc2ccco2)cc1 (stereo unspecified) | i
COC(=O)c1cccc(NC(=O)N2Cc3ccccc3-n3cccc3C2c2cc(F)cc(F)c2)c1 (stereo unspecified) | i
COc1ccc(CNC(=O)/C=C/c2ccc3[nH]cc(CCN(C)C)c3c2)cc1 | +
COc1ccc(C2c3cccn3-c3ccccc3CN2C(=O)NC2CCCC2)cc1OC (stereo unspecified) | i
N#C/C(=C/c1ccc(O)c(O)c1)C(N)=S | +!
O=C1Nc2ccc3ncsc3c2/C1=C/c1cnc[nH]1 | +
CSc1ccc(C2c3cccn3-c3ccccc3CN2C(=O)Nc2ccc(C)cc2C)cc1 (stereo unspecified) | i
O=C(NC1CCCC1)N1Cc2ccccc2-n2cccc2C1c1ccc(F)cc1 (stereo unspecified) | i
O=S1(=O)N(CCN2CC=C(c3c[nH]c4cc(F)ccc34)CC2)c2cccc3c2N1CCC3 | +
COc1ccc(C2c3cccn3-c3ccccc3CN2C(=O)Nc2ccc(F)c(Cl)c2)cc1OC (stereo unspecified) | i
SMILES | Methyltransferases
CCOc1ccc(C2c3cccn3-c3ccccc3CN2C(=O)Nc2cccc(OC)c2)cc1 (stereo unspecified) | i
CC(C)c1ccc(C2c3cccn3-c3ccccc3CN2C(=O)Nc2ccc3c(c2)OCCO3)cc1 (stereo unspecified) | i
Cc1ccc(C2c3cccn3-c3ccccc3CN2C(=O)Nc2ccc(Br)c(C)c2)cc1 (stereo unspecified) | i
CCc1ccc(C2c3cccn3-c3ccccc3CN2C(=O)NCCC(C)C)cc1 (stereo unspecified) | i
CCC1c2cccn2-c2ccccc2CN1C(=O)Nc1ccc(C)c(F)c1 (stereo unspecified) | i
Cc1ccc(NC(=O)N2Cc3ccccc3-n3cccc3C2C)cc1Cl (stereo unspecified) | i
CCc1ccc(C2c3cccn3-c3ccccc3CN2C(=O)Nc2ccc(Br)cc2)cc1 (stereo unspecified) | i
Cc1cccc(C2c3cccn3-c3ccccc3CN2C(=O)NC(C)C)c1 (stereo unspecified) | i

Source: PubChem BioAssay
